APE1 inh: APE1 (human) endonuclease inhibition; Potency, µM (series often up to 65.8 µM), for inactives: at the highest dose activity change, negative = inhibition, usual class: inhibitors; 0.35% of 350,000 active; AID 2517; recombinant APE1, TAMRA/BHQ-2 abasic DNA cleavage fluorescence;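 note: plate controls were vehicle for no effect and reference inhibitor for full effect; nearly all actives have a fitted effect of over 55% in size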
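Activity was derived from the fluorescence gain between first and third kinetic reads (60 s intervals, ex 525/em 598 nm) after 50 nM THF-abasic TAMRA/BHQ-2 duplex was added to 0.75 nM APE1 preincubated 15 min with compound.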
RGS12 GoLoco inh: inhibitors of human Gai1-RGS12 GoLoco interaction (red fluorophore); Gai1:RGS12 GoLoco peptide FP, rhodamine, 10 min; Potency, µM (doses to about 61.6 µM), for inactives: at the highest dose activity, negative = inhibition, hits mostly inhibitors; 0.44% of 230,000 active; active = well fitted inhibition curve with a large enough effect, not every such curve was filed as active; inactive = no such curve, though single readings can be large or run the other way; note: nearly all actives have a fitted effect of over 30% in size
RECQ1 inh-1: blocks DNA unwinding by human RECQ1 | RECQ1 DNA unwinding, red fluorescence kinetic read | Potency, µM (top dose mostly 57.3 µM), inactives show at the top dose activity, negative = inhibition, most hits filed as inhibitors | 0.54% of 240,000 active | AID 2549;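 note: plate controls were vehicle for no effect and no enzyme for full effect; nearly all actives have a fitted effect of over 30% in size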
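50 nM RECQ1T1 preincubated 15 min with compound in Tris pH 8.0 buffer with MgCl2, DTT, Tween-20 and 2.5 ug/ml poly(dI-dC); started with 200 nM TAMRA/BHQ-2 forked duplex and 2 mM ATP. Unwinding read as fluorescence (525/598 nm), two reads 2 h apart.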
L3MBTL1 block: L3MBTL1 (human) inhibition. 0.66% of 230,000 active. Potency, µM (highest dose often 57.1 µM), without a hit: top-dose activity, negative = inhibition, usual class: inhibitors. Q9Y468. AlphaScreen L3MBTL1–H3K9me1 peptide binding; note: nearly all actives have a fitted effect of over 60% in size
Target sequence (Q9Y468 whole entry, looked up): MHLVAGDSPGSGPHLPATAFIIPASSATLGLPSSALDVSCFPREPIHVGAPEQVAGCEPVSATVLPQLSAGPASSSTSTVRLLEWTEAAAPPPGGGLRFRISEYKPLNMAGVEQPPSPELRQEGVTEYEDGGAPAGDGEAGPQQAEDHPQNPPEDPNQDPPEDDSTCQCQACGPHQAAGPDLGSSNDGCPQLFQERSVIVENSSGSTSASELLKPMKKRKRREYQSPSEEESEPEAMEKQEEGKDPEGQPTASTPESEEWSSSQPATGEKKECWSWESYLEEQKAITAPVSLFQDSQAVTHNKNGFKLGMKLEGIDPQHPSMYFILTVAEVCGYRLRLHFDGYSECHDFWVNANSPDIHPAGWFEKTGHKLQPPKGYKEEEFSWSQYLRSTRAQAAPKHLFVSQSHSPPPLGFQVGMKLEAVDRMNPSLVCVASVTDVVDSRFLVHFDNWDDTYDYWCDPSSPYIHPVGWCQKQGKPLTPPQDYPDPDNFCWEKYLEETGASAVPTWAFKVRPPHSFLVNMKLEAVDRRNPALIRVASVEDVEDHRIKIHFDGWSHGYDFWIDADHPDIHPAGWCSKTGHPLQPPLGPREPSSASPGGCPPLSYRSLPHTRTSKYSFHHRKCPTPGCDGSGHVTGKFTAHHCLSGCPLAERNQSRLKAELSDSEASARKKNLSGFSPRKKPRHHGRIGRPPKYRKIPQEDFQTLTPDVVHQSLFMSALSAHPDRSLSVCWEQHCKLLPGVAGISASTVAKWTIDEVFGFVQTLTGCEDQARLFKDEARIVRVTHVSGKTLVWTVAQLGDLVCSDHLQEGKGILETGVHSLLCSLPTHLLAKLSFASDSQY
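L3MBTL1 50 nM + b-AHA-H3(1-15)K9me1 75 nM, 30 min RT; compound added, 30 min RT; streptavidin donor/Ni-chelate acceptor beads 10 ug/mL each final, 30 min RT dark; AlphaScreen read.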
BLM inh: inhibitors of human Bloom syndrome helicase BLM; P54132; recombinant BLM DNA unwinding, fluorescence dequenching; Potency, µM (titrated, usually from 56.1 µM), for the others: at the highest dose activity change, negative = inhibition, actives largely listed as inhibitors; 0.2% of 350,000 active; AID 2528;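 note: plate controls were vehicle for no effect and no enzyme for full effect; nearly all actives have a fitted effect of over 35% in size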
JMJD2E inh: inhibitors of human JMJD2E histone demethylase | B2RXH2 | JMJD2E catalytic domain, FDH-coupled NADH fluorescence (FDH is formaldehyde dehydrogenase) | Potency, µM (doses to about 57.1 µM), inactives show at the top dose activity change, negative = inhibition, most hits filed as inhibitors | 1.6% of 230,000 active; active = well fitted inhibition curve with a large enough effect, not every such curve was filed as active; inconclusive = small, poorly fitted or top-dose-only effect, or another doubt; inactive = no such curve, though single readings can be large or run the other way;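 note: 0% = wells with enzyme and -100% = buffer wells without enzyme; nearly all actives have a fitted effect of over 50% in size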
RECQ1 inh conf: confirmation of human RECQ1 helicase inhibitors. shares compounds with RECQ1 inh-1. RECQ1 helicase DNA unwinding, fluorescence. Potency, µM (doses to about 229 µM), inactives show at the top dose activity change, negative = inhibition, actives largely listed as inhibitors. 28% of 610 active. AID 2708; note: nearly all actives have a fitted effect of over 45% in size
RECQ1 ADP FP: displaces ADP in a fluorescence polarization counter-screen for RECQ1 hits. shares compounds with RECQ1 inh-1. ADP fluorescence polarization displacement counterscreen. Potency, µM (series often up to 228 µM), for inactives: at the top dose activity change, negative = inhibition, most hits filed as inhibitors. 27% of 530 active. AID 2711; note: nearly all actives have a fitted effect of over 45% in size
RECQ1 inh-2: RECQ1 helicase inhibition confirmed, round 2; 15% of 1,100 active; Potency, µM (titrated, usually from 119 µM), for the others: at the highest dose activity, negative = inhibition, usual class: inhibitors; AID 504841; recombinant RECQ1 DNA unwinding, red fluorescence; shares compounds with RECQ1 inh-1; note: nearly all actives have a fitted effect of over 50% in size
Starred values were filed as active, the others as inactive; i = inactive; ? = inconclusive; · = no result shown; + = active, no number; [ ] = remark or other dose. Many of the other results were omitted from the sample, so hits are more common in it than they were. Unless noted, calls come from the whole dose curve; as a rule, active = well fitted curve in the direction sought with a large enough effect; inconclusive = small, poorly fitted or top-dose-only effect, or another doubt; inactive = no such curve, though single readings can be large; an effect the other way counts as inactive or inconclusive. Unless noted, % is set by controls: 0 for no effect and ±100 for the full control effect; potency is the fitted concentration of half-maximal effect.

SMILES | APE1 inh | RGS12 GoLoco inh | RECQ1 inh-1 | L3MBTL1 block | BLM inh | JMJD2E inh | RECQ1 inh-2 | others
O=C(O)CCC(=O)Nc1nc2nccc(-c3ccccc3)n2n1 | ? | i | -25% | -18% | 9% | ? | · | RECQ1 inh conf=?;RECQ1 ADP FP=-2%
Cc1cc2nc(-c3ccc(SCC(=O)N4CCOCC4)nc3)[nH]c2cc1C | 1% | 50% | -2% | 5%[11.4 µM] | -2% | ? | ·
O=C(Nc1cc(-c2ccc(F)c(F)c2)no1)c1ccccc1F | · | · | · | · | 1% | · | ·
COc1ccccc1C(=O)Nc1ccc(-c2nnc(SCC(=O)O)n2C)cc1 | -5% | 13% | i | · | -4% | ? | · | RECQ1 inh conf=17%;RECQ1 ADP FP=-11%
Cc1csc(NC(=O)CSc2nnc(-c3ccc(S(=O)(=O)N4CCCC4)cc3)o2)n1 | 0% | -5% | -1% | 12% | 1% | -1% | · | RECQ1 inh conf=8%;RECQ1 ADP FP=11%
O=C(COC(=O)c1ccc(S(=O)(=O)N2CCc3ccccc3C2)cc1)NC1CCS(=O)(=O)C1 (stereo not drawn) | 0% | 7% | ? | -13% | -3% | -8% | ?
COC(=O)[C@@H]1[C@@H](C)N(CCc2cc(OC)c(OC)c(OC)c2)C(=O)N[C@H]1c1ccccc1 | -2%[12.4 µM] | -12%[14.2 µM] | i[11.5 µM] | · | 2%[12.4 µM] | 2%[11.4 µM] | ·
CCN(CC)CCOc1c(Br)ccc2c1sc1nc3n(c(=O)c12)CCC3 | 0% | -3% | ? | 0% | 177% | -14% | -23%
CC1(C)N=C(SCc2ccc(F)cc2)c2ccccc2N1 | · | · | · | · | -4% | · | ·
CN(CC1CCCO1)S(=O)(=O)c1ccc(C(=O)Nc2nnc(-c3ccccc3)o2)cc1 (stereo not drawn) | 29% | · | · | · | 0% | · | ·
CCOc1cc2c(C#N)c(N3CCNCC3)nc(N)c2c(N)n1 | 6% | 11% | -3% | · | -3% | ? | ·
CSc1ccccc1NC(=O)COC(=O)c1ccccc1Cc1ccccc1 | -4% | 3% | 25µM* | 57% | -8% | -7% | -3%
C=CCn1c(=O)[nH]c2cc(C(=O)N3CCN(c4ccc(C(C)=O)cc4)CC3)ccc2c1=O | -7% | 9% | 4.5µM* | · | -25% | ? | ? | RECQ1 inh conf=?;RECQ1 ADP FP=-2%[91.9 µM]
Cc1cc(=O)c2c(O)c3c(O)cc(=O)c4c3c3c(cc(O)c1c23)C(C)(C)C=4O | 6% | 0.63µM* | 1.8µM* | · | 7.1µM* | -4% | i | RECQ1 inh conf=+;RECQ1 ADP FP=0.32µM*
N#Cc1c(-c2ccc([N+](=O)[O-])cc2)no[n+]1[O-] | 7% | · | · | · | · | · | ·
Cc1cccc(N(C(=O)c2ccc(Cl)cc2)C2CS(=O)(=O)CC2OC(=O)c2ccc(Cl)cc2)c1 (stereo not drawn) | 8% | 12% | ? | -3% | -7% | -2% | -11%
COc1cccc(C(C(=O)NCc2ccco2)N(C(=O)Cn2nnc3ccccc32)C2CC2)c1OC (stereo not drawn) | 0% | 4% | ? | -5% | -1% | 1% | -11%
O=C(NCc1ccco1)C(=O)NCC1OCCN1S(=O)(=O)c1cc(F)ccc1F (stereo not drawn) | ? | 14% | 18µM* | · | -12% | -22% | · | RECQ1 inh conf=6%[114 µM];RECQ1 ADP FP=-3%[91.9 µM]
COc1ccc(/C=C(\C#N)C(=O)NCCc2ccccc2)cc1OCc1ccccc1 | -2% | -3% | -7% | 36% | -11% | 11% | ·
COc1ccc(CN(C(=O)/C=C/c2ccco2)C2CCS(=O)(=O)C2)cc1 (stereo not drawn) | ? | 5% | ? | -26% | -24% | 1% | ?
Cc1ccc(NS(=O)(=O)c2cc(-c3cnc(C4CC4)o3)ccc2C)cc1Cl | · | · | · | · | -6% | · | ·

From PubChem
